In PubChem BioAssay AID1159580 (chemical genetic matrix, 2015):
About 2,000 (36%) of roughly 5,500 compounds were called active. Another 18% or so got no clear call; they are omitted. No stated cut-off is given here; in the data, active means normalized growth mostly below about 0.91 (no sharp cut-off); inconclusive means no clear call, values can overlap the other calls; inactive means mostly above about 0.92. The list shows a part of the results.

Experiment: chemical genetic growth profiling, strain panel (AID 1159580);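 further: tested at 20 µM; growth read once vehicle control cultures reached saturation at 30 °C; 1 = growth at the plate median or of vehicle wells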
Details: growth OD

Measured: normalized growth

O=C(Cn1ccnc1[N+](=O)[O-])NCCO
inactive: S. cerevisiae deletion strains, locus YJR075W, strain HOC1, stronger effect = lower value 1 | S. cerevisiae deletion strains, locus YKL009W, strain mrt4, stronger effect = lower value 1.03 | S. cerevisiae deletion strains, locus YKL068W, stronger effect = lower value 1.02 | S. cerevisiae deletion strains, locus YKL085W, strain MDH1 (second series), stronger effect = lower value 1.03 | S. cerevisiae deletion strains, locus YKL085W, strain MDH1, stronger effect = lower value 1.03 | S. cerevisiae deletion strains, locus YKL160W, strain elf1, stronger effect = lower value 1.02 | S. cerevisiae deletion strains, locus YKL190W, strain CNB1, stronger effect = lower value 1.01 | S. cerevisiae deletion strains, locus YKR001C, strain vps1, stronger effect = lower value 1.01 | S. cerevisiae deletion strains, locus YKR026C, strain gcn3, stronger effect = lower value 1.01 | S. cerevisiae deletion strains, locus YKR091W, strain srl3, stronger effect = lower value 1.01 | S. cerevisiae deletion strains, locus YLL001W, strain dnm1, stronger effect = lower value 1.01 | S. cerevisiae deletion strains, locus YLL026W, stronger effect = lower value 1.01 | S. cerevisiae deletion strains, locus YLL041C, strain sdh2, stronger effect = lower value 1.01 | S. cerevisiae deletion strains, locus YLR027C, strain aat2, stronger effect = lower value 1.01 | S. cerevisiae deletion strains, locus YLR039C, strain RIC1, stronger effect = lower value 1.08 | S. cerevisiae deletion strains, locus YLR058C, strain SHM2, stronger effect = lower value 1.01 | S. cerevisiae deletion strains, locus YLR102C, strain apc9, stronger effect = lower value 1.01 | S. cerevisiae deletion strains, locus YLR113W, strain HOG1, stronger effect = lower value 0.988 | S. cerevisiae deletion strains, locus YLR221C, strain rsa3, stronger effect = lower value 1.02 | S. cerevisiae deletion strains, locus YLR258W, strain gsy2, stronger effect = lower value 1.02 | S. cerevisiae deletion strains, locus YLR262C, strain YPT6 (second series), stronger effect = lower value 1.02 | S. cerevisiae deletion strains, locus YLR262C, strain YPT6, stronger effect = lower value 1.07 | S. cerevisiae deletion strains, locus YLR268W, strain sec22, stronger effect = lower value 0.981 | S. cerevisiae deletion strains, locus YLR320W, strain mms22, stronger effect = lower value 1.03 | S. cerevisiae deletion strains, locus YLR330W, strain CHS5, stronger effect = lower value 1 | S. cerevisiae deletion strains, locus YLR342W, strain FKS1 (second series), stronger effect = lower value 1.08 | S. cerevisiae deletion strains, locus YLR342W, strain FKS1, stronger effect = lower value 1.02 | S. cerevisiae deletion strains, locus YLR357W, strain rsc2, stronger effect = lower value 1.01 | S. cerevisiae deletion strains, locus YLR370C, strain arc18, stronger effect = lower value 1.02 | S. cerevisiae deletion strains, locus YLR371W, strain rom2, stronger effect = lower value 1.01 | S. cerevisiae deletion strains, locus YLR384C, strain iki3, stronger effect = lower value 1.03 | S. cerevisiae deletion strains, locus YLR418C, strain cdc73, stronger effect = lower value 0.95 | S. cerevisiae deletion strains, locus YML016C, strain PPZ1, stronger effect = lower value 1 | S. cerevisiae deletion strains, locus YML032C, strain rad52, stronger effect = lower value 1.02 | S. cerevisiae deletion strains, locus YML120C, strain ndi1, stronger effect = lower value 1 | S. cerevisiae deletion strains, locus YML124C, strain tub3, stronger effect = lower value 1 | S. cerevisiae deletion strains, locus YMR058W, strain fet3, stronger effect = lower value 1.01 | S. cerevisiae deletion strains, locus YMR078C, strain ctf18, stronger effect = lower value 1.01 | S. cerevisiae deletion strains, locus YMR125W, strain sto1, stronger effect = lower value 1.02 | S. cerevisiae deletion strains, locus YMR129W, stronger effect = lower value 1.02 | S. cerevisiae deletion strains, locus YMR205C, strain PFK2, stronger effect = lower value 1.03 | S. cerevisiae deletion strains, locus YMR223W, strain ubp8, stronger effect = lower value 1.02 | S. cerevisiae deletion strains, locus YMR231W, strain pep5, stronger effect = lower value 1.02 | S. cerevisiae deletion strains, locus YMR263W, strain SAP30, stronger effect = lower value 0.993 | S. cerevisiae deletion strains, locus YMR307W, strain GAS1, stronger effect = lower value 1.04 | S. cerevisiae deletion strains, locus YNL067W, strain RPL9B, stronger effect = lower value 0.988 | S. cerevisiae deletion strains, locus YNL071W, strain lat1, stronger effect = lower value 1 | S. cerevisiae deletion strains, locus YNL128W, strain TEP1, stronger effect = lower value 0.991 | S. cerevisiae deletion strains, locus YNL153C, strain GIM3, stronger effect = lower value 0.97 | S. cerevisiae deletion strains, locus YNL183C, strain NPR1, stronger effect = lower value 0.955 | S. cerevisiae deletion strains, locus YNL209W, strain ssb2, stronger effect = lower value 1.02 | S. cerevisiae deletion strains, locus YNL233W, strain BNI4, stronger effect = lower value 1 | S. cerevisiae deletion strains, locus YNL248C, strain rpa49, stronger effect = lower value 1.01 | S. cerevisiae deletion strains, locus YNL250W, strain rad50, stronger effect = lower value 0.99 | S. cerevisiae deletion strains, locus YNL271C, strain bni1, stronger effect = lower value 0.999 | S. cerevisiae deletion strains, locus YNL298W, strain CLA4, stronger effect = lower value 1.01 | S. cerevisiae deletion strains, locus YNL307C, strain MCK1, stronger effect = lower value 1.03 | S. cerevisiae deletion strains, locus YNL322C, strain KRE1 (second series), stronger effect = lower value 1.02 | S. cerevisiae deletion strains, locus YNL322C, strain KRE1, stronger effect = lower value 1.01 | S. cerevisiae deletion strains, locus YNR049C, strain mso1, stronger effect = lower value 1.01 | S. cerevisiae deletion strains, locus YNR052C, strain pop2, stronger effect = lower value 1.01 | S. cerevisiae deletion strains, locus YOL006C, strain TOP1, stronger effect = lower value 1.06 | S. cerevisiae deletion strains, locus YOL012C, strain htz1 0.906 | S. cerevisiae deletion strains, locus YOL147C, strain pex11, stronger effect = lower value 1.01 | S. cerevisiae deletion strains, locus YOR001W, strain rrp6, stronger effect = lower value 1.02 | S. cerevisiae deletion strains, locus YOR061W, strain CKA2, stronger effect = lower value 1 | S. cerevisiae deletion strains, locus YOR069W, strain VPS5, stronger effect = lower value 1.01 | S. cerevisiae deletion strains, locus YOR070C, strain gyp1, stronger effect = lower value 1.03 | S. cerevisiae deletion strains, locus YOR080W, strain dia2, stronger effect = lower value 1.01 | S. cerevisiae deletion strains, locus YOR083W, strain WHI5, stronger effect = lower value 1.02 | S. cerevisiae deletion strains, locus YOR106W, strain vam3, stronger effect = lower value 1.02 | S. cerevisiae deletion strains, locus YOR136W, strain idh2, stronger effect = lower value 1.01 | S. cerevisiae deletion strains, locus YOR144C, strain elg1, stronger effect = lower value 1.01 | S. cerevisiae deletion strains, locus YOR184W, strain ser1, stronger effect = lower value 1.05 | S. cerevisiae deletion strains, locus YOR231W, strain MKK1, stronger effect = lower value 0.986 | S. cerevisiae deletion strains, locus YOR265W, strain rbl2, stronger effect = lower value 1.03 | S. cerevisiae deletion strains, locus YOR270C, strain vph1, stronger effect = lower value 1.03 | S. cerevisiae deletion strains, locus YOR290C, strain snf2, stronger effect = lower value 1.01 | S. cerevisiae deletion strains, locus YOR316C, strain cot1, stronger effect = lower value 1 | S. cerevisiae deletion strains, locus YPL051W, strain arl3, stronger effect = lower value 1.02 | S. cerevisiae deletion strains, locus YPL055C, strain LGE1, stronger effect = lower value 0.955 | S. cerevisiae deletion strains, locus YPL078C, strain atp4, stronger effect = lower value 1.01 | S. cerevisiae deletion strains, locus YPL106C, strain sse1, stronger effect = lower value 1.02 | S. cerevisiae deletion strains, locus YPL240C, strain hsp82, stronger effect = lower value 1.01 | S. cerevisiae deletion strains, locus YPL241C, strain CIN2, stronger effect = lower value 1.01 | S. cerevisiae deletion strains, locus YPL256C, strain CLN2, stronger effect = lower value 0.977 | S. cerevisiae deletion strains, locus YPR119W, strain clb2, stronger effect = lower value 1.01 | S. cerevisiae deletion strains, locus YPR141C, strain kar3, stronger effect = lower value 1.01 | S. cerevisiae deletion strains, locus YPR163C, strain tif3, stronger effect = lower value 1.01 | S. cerevisiae deletion strains, locus YPR167C, strain met16, stronger effect = lower value 1.02 | S. cerevisiae deletion strains, strain wtn01, stronger effect = lower value 1 | S. cerevisiae strains, strain wild type, stronger effect = lower value 1.01
